TDP1 cell noCPT = qHTS for Inhibitors of human tyrosyl-DNA phosphodiesterase 1 (TDP1): qHTS in cells in absence of CPT; DT40 Tdp1-/- hTDP1 cells, no CPT, ATP luminescence, 48 h; actives 15% (n = 420,000); AID 686978, 2013; Potency, µM (series often up to 46.2 µM), for inactives: at the highest dose activity change, negative = growth inhibition, hits mostly inhibitors; also: potency is read from the fitted curve at half-maximal effect; % is scaled to controls: 0 for no effect and ±100 for the full control effect; nearly all actives have a fitted effect of over 55% in size
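Seeded 400 DT40-hTDP1 cells/well (vehicle DMSO, no 20 nM CPT); pinned compounds; ≥48 hr at 37 °C; CellTiter-Glo luminescence as viability measure.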
S-ASM inh = inhibitors of human secretory acid sphingomyelinase | placental ASM, HMU-PC fluorogenic substrate, 60 min | P17405 | Potency, µM (series often up to 57.5 µM), for inactives: top-dose activity change, negative = inhibition, most hits filed as inhibitors | actives 0.006% (n = 340,000); also: potency is read from the fitted curve at half-maximal effect
Target sequence (P17405 47-631 limits assumed): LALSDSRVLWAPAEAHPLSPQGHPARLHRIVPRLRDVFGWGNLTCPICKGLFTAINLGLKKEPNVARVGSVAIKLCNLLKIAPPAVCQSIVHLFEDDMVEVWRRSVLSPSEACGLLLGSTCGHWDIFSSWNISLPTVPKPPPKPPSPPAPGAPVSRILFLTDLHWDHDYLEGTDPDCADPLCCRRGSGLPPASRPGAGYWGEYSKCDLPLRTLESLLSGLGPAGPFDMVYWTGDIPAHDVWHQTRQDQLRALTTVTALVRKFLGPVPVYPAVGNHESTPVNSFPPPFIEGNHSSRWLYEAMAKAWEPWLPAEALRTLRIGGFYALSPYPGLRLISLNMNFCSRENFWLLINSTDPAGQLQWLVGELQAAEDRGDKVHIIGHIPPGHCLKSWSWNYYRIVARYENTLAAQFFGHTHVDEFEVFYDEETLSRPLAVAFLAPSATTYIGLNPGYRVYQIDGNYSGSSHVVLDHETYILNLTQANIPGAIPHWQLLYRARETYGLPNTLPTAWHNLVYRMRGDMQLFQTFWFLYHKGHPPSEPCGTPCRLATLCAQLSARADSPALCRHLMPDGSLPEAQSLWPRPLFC
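Steps: dispense placental human ASM, pin compound, wait 10 min at room temperature, add HMU-PC0 substrate at 9 uM final, incubate 60 min at 37 °C, add stop solution raising pH to 10, read fluorescence.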
DT40 TDP1 CPT = growth inhibition of DT40 Tdp1-/-;hTDP1 cells with camptothecin (screen for TDP1 inhibitors); chicken DT40 Tdp1-/-;hTDP1 cells + 20 nM CPT, ATP luminescence, 48 h; Potency, µM (doses to about 46.2 µM), without a hit: at the top dose activity change, negative = growth inhibition, usual class: inhibitors; actives 12% (n = 420,000); AID 686979; also: potency is read from the fitted curve at half-maximal effect; % is scaled to controls: 0 for no effect and ±100 for the full control effect; nearly all actives have a fitted effect of over 55% in size
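Chicken DT40 Tdp1-/- cells stably complemented with human TDP1 were seeded at 400 cells/well in medium containing 20 nM camptothecin, exposed to pin-transferred compounds, and grown at 37 °C for at least 48 hr. Viability was read as ATP luminescence.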
TGFb SMAD3 inh = blocks TGF-b signaling; HepG2 CAGA-GFP TGF-b/SMAD3 reporter, GFP fluorescence, 18 h; TGF-beta stimulated, 500 pg/mL final; Potency, µM (top dose mostly 46.1 µM), for inactives: at the top dose activity, negative = inhibition, hits mostly inhibitors; actives 1.2% (n = 410,000); AID 588855; also: potency is read from the fitted curve at half-maximal effect; % is scaled to controls: 0 for no effect and ±100 for the full control effect; nearly all actives have a fitted effect of over 65% in size
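HEPG2 CAGA-GFP reporter cells (1000/well, DMEM with 1% FBS) received compounds, then recombinant TGF-beta at 500 pg/mL final for 18 hours at 37 degrees C. Per-cell GFP summed per well was normalised to unstimulated and stimulated DMSO controls before curve fitting.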
IL1B secr inh = blocks inflammasome-driven IL-1 beta release | THP-1 LPS/ATP IL-1B secretion, AlphaLISA, 16 h; stronger effect = lower value | activity change, % at 57.5 µM | actives 4.7% (n = 360,000) | AID 743279; in the data active = activity change below about -50%; inconclusive = mostly about -30% to -49%; also: % is scaled to controls: 0 for no effect and ±100 for the full control effect
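Secreted IL-1B measured by AlphaLISA bead assay after 16 h compound exposure of THP-1 cells; compounds (final up to 57.5 uM) added 1 h before LPS (250 ng/mL) and ATP (1.25 mM) stimulation; lower signal means less secretion.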
HepG2 viability = HepG2 cytotoxicity, counter-screen for TGF-b inhibitors; HepG2 CAGA-GFP viability, ATP luminescence, 18 h; Potency, µM (doses to about 46.1 µM), for inactives: at the top dose activity change, negative = cytotoxicity, usual class: cytotoxic; actives 0.76% (n = 410,000); AID 588856; also: potency is read from the fitted curve at half-maximal effect
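HepG2 CAGA-GFP cells (1000/well, DMEM with 1% FBS) received compound, then TGF-beta at 500 pg/mL final, and were incubated 18 hours at 37 degrees C. Viability was read by CellTiter-Glo luminescence. Media-only wells were set as complete cell-killing and DMSO as no toxicity.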
* marks the source's active call; other numbers are inactive results; i = inactive; ? = inconclusive; . = no result shown; ! = a repeat was not active; [ ] = dose if it differs, or a comment. Hits are enriched below; roughly 19% of the tested compounds scored in any of these assays. Unless noted, calls follow the shape of the dose curve; as a rule, active = well fitted curve in the direction sought with a large enough effect; inconclusive = small, poorly fitted or top-dose-only effect, or another doubt; inactive = no such curve, though single readings can be large; an effect the other way counts as inactive or inconclusive.

SMILES | TDP1 cell noCPT | S-ASM inh | DT40 TDP1 CPT | TGFb SMAD3 inh | IL1B secr inh | HepG2 viability
CN(C)c1ccc(/C=C/c2ccc3ccccc3n2)cc1 | 12µM* | 205% | 18µM* | 29% | 27 | 5.6µM*!
COc1ccc(N2C(=O)[C@@H]3C[C@H]2CN3Cc2cccn2-c2ccc(Cl)cn2)c(C)c1 | ? | . | -1%[9.04 µM] | . | . | .
Cc1noc(C)c1-c1cc(NC2CC2)ncn1 | 8.2µM* | . | 12µM* | . | . | .
COc1cccc(CN2CCN(S(=O)(=O)c3ccc(Cl)s3)CC2)c1 | -4% | 0% | 3% | -8% | -51* | -3%
Cc1c(Cl)cccc1NC(=O)C(C)N(c1ccccc1)S(C)(=O)=O (stereo unspecified) | ? | . | -35% | ? | . | -14%
COc1cc(OC)c(NC(=O)c2cc(C(C)=O)n3ccccc23)cc1Cl | ? | . | 7.3µM* | 1% | . | -30%
CCOC(=O)C1CCCN(C(=O)c2ccc(NC(=O)CC3SC(N4CCCC4)=NC3=O)cc2)C1 (stereo unspecified) | -17% | 0% | -8% | 4% | 25 | 1%
Cc1cccc(N2CCN(C(=O)c3ccccn3)CC2C)c1 (stereo unspecified) | -18% | -2% | ? | -5% | 5 | -18%
COc1ccc(CNC(=O)C(c2ccco2)N(C(=O)c2csnn2)c2cccc(C)c2C)cc1 (stereo unspecified) | 23µM* | 0% | ? | -12% | -9 | -5%
Cc1ccc(NC(=O)CN(C)S(=O)(=O)c2ccc3c(c2)n(C)c(=O)c(=O)n3C)c(C)c1 | ? | -1% | 18µM* | 4% | 11 | -1%
CCc1nc2c(OCc3cccc(Cl)c3)cccn2c1N(C)C(=O)c1ccc(OC)cc1 | 16µM* | . | ? | ? | 0 | -30%
O=C1Nc2cc(C(=O)N3CCN(Cc4ccccc4)CC3)ccc2SC1N1CCOCC1 (stereo unspecified) | ? | 3% | 23µM* | -22% | -18 | -2%
COc1cccc(Nc2ccc(Nc3cccc(OC)c3)nn2)c1 | ? | -1% | ? | -3% | -99* | 6%
COc1ccc(S(=O)(=O)Nc2cccc3ccccc23)cc1 | . | . | . | -13% | . | 0%
COc1ccc(-c2noc(-c3ccccc3C(=O)Nc3cccnc3)n2)cc1 | ? | -12% | ? | 5% | -1 | 2%
CCOc1ccc(S(=O)(=O)N2CCOCC2)c2ccccc12 | -29% | 1% | -26% | -1% | 10 | 1%
CCOc1cc(N2CCOCC2)c(OCC)cc1NC(=O)c1ccccc1N1CCCC1=O | ? | . | ? | 6% | 0 | -2%
CCC(C)Nc1nc2c(c(=O)n(C)c(=O)n2C)n1Cc1cccc(C)c1 (stereo unspecified) | -21% | -2% | 1% | 12% | -18 | -15%
COc1ccc(CCNC(=O)CS(=O)(=O)c2cn(CC(=O)N3CCCC3)c3ccccc23)cc1OC | -3% | 0% | 0% | -1% | 10 | -15%
CCOC(=O)[C@]12CCC=C1N(Cc1cccc3ccccc13)C(=O)[C@H](CC(=O)NCc1ccc(C)o1)C2 | 23µM* | . | 16µM* | . | 0 | .
CCOc1ccccc1NC1=CC(=O)CC(c2ccccc2)C1 (stereo unspecified) | 13µM* | 1% | ? | 5% | 19 | 2%
CCCn1nnnc1SCC(=O)N1C(C)CCCC1C (stereo unspecified) | -9% | 9% | 16% | -13% | 17 | -7%
COc1ccc(CCC(=O)NNC(=O)Nc2ccc(C(C)=O)cc2)cc1 | 3% | 6% | 4% | -15% | i | -2%
COc1ccccc1/C=C/C(=O)NC(=S)NC(C)C | 16µM* | 0% | ? | ? | -8 | -21%
O=C(CSc1nc2ccccc2c(=O)[nH]1)Nc1ccc(N2CCOCC2)cc1 | -32% | . | 16µM* | 6% | 7 | 2%
SMILES | TDP1 cell noCPT | S-ASM inh | DT40 TDP1 CPT | TGFb SMAD3 inh | IL1B secr inh | HepG2 viability
Cc1cccc(Cc2c(C)nc3nc(SCC(=O)O)nn3c2C)c1 | -1% | 5% | -2% | -2% | 0 | -5%
COc1ccc(/C=N/Nc2cc(C)nc(NS(=O)(=O)c3ccc(C)cc3)n2)cc1 | ? | -8% | ? | 13µM* | -15 | -46%
CCCn1c(=O)c2sccc2n2c(CCCC(=O)N3CCN(c4ccc(OC)cc4)CC3)nnc12 | ? | . | ? | ? | . | -10%
Cc1c(C(=O)NCc2ccc(N(C)C)cc2)oc2c1-c1nn(Cc3cccc(Cl)c3)cc1CC2 | ? | . | ? | -25% | . | -4%
CCOC(=O)c1c(-c2ccccc2)csc1NC(=O)c1nc(SCC)ncc1Cl | ? | . | -9% | -16% | . | -18%
CCCCCC(=O)N(c1ccc(OCC)cc1)S(=O)(=O)c1ccc2c(c1)n(C)c(=O)n2C | 16µM* | . | 21µM* | 11% | . | 3%
CN(C)C(=S)Nc1nc2ccccc2s1 | 2.6µM* | -1% | 3.7µM* | ? | 20 | -6%
N#C/C(=C\c1ccc(-c2nc3ccccc3s2)o1)C(N)=O | 18µM* | 33% | ? | -4% | 23 | 0%
COc1ccccc1NC(=O)CSc1nnc2c3ccccc3n(C(C)C)c2n1 | 4.6µM* | . | 3.7µM* | -3% | . | -22%
